The text below walks through data of PubChem BioAssay AID720486 (Milwaukee Institute for Drug Discovery, 2013).

The other results are listed elsewhere or left out. Calls of active or inactive are those of the source.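 Rule for the calls: active = inhibition of at least 50%; inactive = the rest.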

For the assay, the target named is Single-stranded DNA-binding protein (Escherichia coli (strain K12)) (UniProt P0AGE0). Briefly: disruption of SSB binding to ssDNA – biochemical, fluorescence polarization, selected ChemBridge compounds, counter-screen for HCV NS3 helicase inhibitor project (AID 720486).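 Note: displacers lower Cy5 polarization so higher inhibition means more SSB displaced.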 To be noted: E. coli SSB binding Cy5-dT15, fluorescence polarization; at 100 µM; active compounds read high. For orientation: In fluorescence polarisation assays a small probe gives low polarisation when free and higher when bound to something large.
Sequence of Single-stranded DNA-binding protein (Escherichia coli (strain K12)) (P0AGE0 whole entry, looked up): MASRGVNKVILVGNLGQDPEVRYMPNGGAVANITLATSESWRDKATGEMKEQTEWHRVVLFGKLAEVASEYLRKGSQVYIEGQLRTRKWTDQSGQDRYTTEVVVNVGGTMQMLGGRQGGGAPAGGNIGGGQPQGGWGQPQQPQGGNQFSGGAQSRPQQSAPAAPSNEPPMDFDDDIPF
Take `Cc1ccc(C(=O)NCCNc2ccc([N+](=O)[O-])cc2)cc1`: the inhibition was 34.5% (inactive).

Regarding `Cc1ccc(C(=O)C[n+]2cc(-c3ccccc3)n3c2CCCCC3)cc1`, the inhibition was 5.34% (inactive).

Consider `O=C(NC(=S)Nc1ccc(-c2nc3cc(Cl)ccc3o2)cc1)c1ccco1`, for which the inhibition was 19.9% (inactive).

Consider `O=c1c2c(nc3cc(-c4cccc(F)c4)[nH]n13)CCS2`, for which the inhibition is 84.2% (active).

With `C=CCN1C(=O)/C(=C\c2cc(OC)c(O)c([N+](=O)[O-])c2)C(=O)NC1=S`, the inhibition was 98.8% (active).

Turning to `CC(C)(C)N1C(=O)NC(=O)C(=Cc2cccs2)C1=O`, the inhibition was 11.4% (inactive).

In the case of `CCN(CC)c1ccc(NC(=O)/C(=C\c2ccccc2)NC(C)=O)cc1`, the inhibition is 55.1% (active).

With `CCN(CC)c1ccc(C=C2C(=O)N(C)C(=O)N(C)C2=O)c(O)c1`, the inhibition was 30.8% (inactive).

Turning to `N#Cc1c(N)nc2sc(C(=O)Nc3ccccc3)c(N)c2c1-c1ccco1`, the inhibition was 16.3% (inactive).

In the case of `COc1ccc(C(=O)Oc2ccc3oc(=O)cc(C)c3c2)cc1OC`, the inhibition is 12.6% (inactive).

`O=C1NC(=O)C(=Cc2cc([N+](=O)[O-])cc(Br)c2O)C(=O)N1`: the inhibition is 51.5% (active).

Take `COc1ccc(N2C(=O)C=CC2=O)c([N+](=O)[O-])c1`: the inhibition is -5.58% (inactive).

As to `COc1cc(/C(O)=C(\C#N)c2nc3ccccc3n2C)cc(OC)c1OC`, the inhibition was 10.2% (inactive).

For `COc1cc(C=C2C(=O)NC(=O)NC2=O)ccc1OCCOc1ccc([N+](=O)[O-])cc1`, the inhibition was 19.9% (inactive).

Turning to `CCOc1ccc(C=C2C(=O)NC(=O)NC2=O)cc1Cl`, the inhibition is 19.9% (inactive).

The inhibition is the relative decrease from the control value, in per cent.
